In PubChem BioAssay (Tox21) one finds Potency data, which are given here for 13 compounds.

Molecules are shown by their SMILES. “And” between values parts separate entries of the source, which are not always exact repeats. Identical values can stand only once. Results filed as inconclusive are left out. Some compounds were tested as several samples or in several runs, with calls that do not always agree. The source made the active and inactive calls. Unless noted, calls come from the whole dose curve; as a rule, active = well fitted curve in the direction sought with a large enough effect in the repeat runs; inconclusive = weak or mixed curves; inactive = no such curve, though single readings can be large; an effect the other way counts as inactive or inconclusive.

Assay [1] can be described thus: qHTS assay to identify small molecule antagonists of the thyroid receptor (TR) signaling pathway - cell viability counter screen (AID 743064). Note: nearly all actives have a fitted effect of over 50% in size. The gist of the method:
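GH3.TRE-Luc rat pituitary cells carrying a TRE-luciferase reporter were treated with compound plus 1 nM T3 (final) for 23.5 h at 37 °C. Viability was then read in the same wells by CellTiter-Fluor fluorescence after a further 30 min.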
On the technique in general: Quantitative high-throughput screening tests each substance at several concentrations.

The nature of assay [2]: qHTS assay to identify small molecule antagonists of the thyroid receptor (TR) signaling pathway (AID 743065). Note: series mostly up to about 70 µM; nearly all actives have a fitted effect of over 55% in size. The gist of the method:
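GH3.TRE-Luc rat pituitary cells (two TREs driving luciferase) were dosed with compound, then stimulated with 1 nM T3 (final) for 23.5 h at 37 C. ONE-Glo luminescence was the read-out, with CellTiter-Fluor fluorescence as the cytotoxicity counter-screen.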

Assay [3] has as its system thyroid hormone receptor (rat, GH3 cells). Nature of the assay: qHTS assay to identify small molecule agonists of the thyroid receptor (TR) signaling pathway (AID 743066; calls by dose curve).
Assay [4] addresses Estrogen receptor (Homo sapiens) (UniProt P03372). Nature of the assay: qHTS assay to identify small molecule antagonists of the estrogen receptor alpha (ER-alpha) signaling pathway (AID 743069; active = well fitted curve in the direction sought with a large enough effect in the signal ratio in the repeat runs, not every such curve was filed as active; the % refers to the signal ratio). The gist of the method:
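Reporter cells (ER-alpha-bla, HEK293 background) are conditioned overnight in stripped-serum medium (2% charcoal-stripped FBS). Compound and 17beta-estradiol exposure runs 18 hr at 37C, 5% CO2.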

A short description of assay [5]: qHTS assay to identify small molecule antagonists of the estrogen receptor alpha (ER-alpha) signaling pathway - cell viability counter screen (AID 743074; calls by dose curve;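 note: HEK293 cells carrying ER-alpha-UAS-bla reporter stimulated with 17beta-estradiol; nearly all actives have a fitted effect of over 45% in size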).
Assay [6] concerns the target Estrogen receptor (Homo sapiens) (UniProt P03372). Nature of the assay: qHTS assay to identify small molecule agonists of the estrogen receptor alpha (ER-alpha) signaling pathway (AID 743075; calls by dose curve;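 note: HEK293 GripTite cells with ER-alpha and UAS-driven beta-lactamase reporter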).
The target is the same in assay [7]. As to the kind of experiment: qHTS assay to identify small molecule agonists of the estrogen receptor alpha (ER-alpha) signaling pathway using the BG1 cell line (AID 743079). Note: nearly all actives have a fitted effect of over 20% in size. Note: potency is the fitted concentration of half-maximal effect.
The nature of assay [8]: qHTS assay to identify small molecule antagonists of the estrogen receptor alpha (ER-alpha) signaling pathway using the BG1 cell line (AID 743080; calls by dose curve;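 note: BG1 cells stimulated with 17beta-estradiol alongside compound; series mostly up to about 70 µM; nearly all actives have a fitted effect of over 25% in size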). The gist of the method:
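BG1Luc4E2, endogenous ER-alpha, 4xERE-luc; 5 d charcoal-stripped FBS, phenol red free; 24 h plating; cpd + 17beta-estradiol 21.5 h, 37 C/5% CO2; CellTiter-Fluor viability 30 min, then ONE-Glo luciferase 30 min RT.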

Assay [9] is described as follows: qHTS assay to identify small molecule antagonists of the estrogen receptor alpha (ER-alpha) signaling pathway using the BG1 cell line - cell viability counter screen (AID 743081).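 Note: compound given together with 17beta-estradiol as the ER stimulus; series mostly up to about 70 µM; nearly all actives have a fitted effect of over 45% in size.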
The target in a further assay is Aromatase (Homo sapiens) (UniProt P11511). As to the kind of experiment: qHTS assay to identify aromatase inhibitors (AID 743083). Note: series mostly up to about 70 µM; nearly all actives have a fitted effect of over 55% in size.
A short description of assay [10]: qHTS assay to identify aromatase inhibitors - cell viability counter screen (AID 743084).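 Note: cells stimulated with testosterone during compound exposure; nearly all actives have a fitted effect of over 55% in size.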 Note: potency is the fitted concentration of half-maximal effect.
Assay [11] deals with Aryl hydrocarbon receptor (Homo sapiens) (UniProt P35869). Nature of the assay: qHTS assay to identify small molecule that activate the aryl hydrocarbon receptor (AhR) signaling pathway (AID 743085).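 Note: HG2L7.5c1 human HepG2 liver cells with stably integrated DRE-driven firefly reporter; series mostly up to about 70 µM; nearly all actives have a fitted effect of over 15% in size.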 Put shortly:
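HepG2 cells (HG2L7.5c1) stably carrying a firefly luciferase reporter driven by 20 dioxin responsive elements were exposed to compound for 24 h at 37C after a 5 h settling period; luminescence rise (ONE-Glo) indicated activation.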

The nature of assay [12]: qHTS assay to identify small molecule that activate the aryl hydrocarbon receptor (AhR) signaling pathway - cell viability counter screen (AID 743086). Note: nearly all actives have a fitted effect of over 45% in size. Note: potency is the fitted concentration of half-maximal effect. The gist of the method:
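HepG2-AhR-luc (HG2L7.5c1) cells, 4000/well, treated 24 h at 37 C with compound; viability measured as CellTiter-Fluor fluorescence after 30 min in the same wells as the luciferase read.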

Assay [13] addresses Peroxisome proliferator-activated receptor gamma (Homo sapiens) (UniProt P37231). As to the kind of experiment: qHTS assay to identify small molecule agonists of the peroxisome proliferator-activated receptor gamma (PPARg) signaling pathway (AID 743094; active = well fitted activation curve with a large enough effect in the signal ratio in the repeat runs, not every such curve was filed as active; the % refers to the signal ratio). The gist of the method:
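Quantitative HTS agonist mode: stable HEK293H line with UAS-beta-lactamase reporter under PPARg control, 17 h compound exposure at 37C, fluorescence after 1 h FRET substrate loading at room temperature.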

Chain of Peroxisome proliferator-activated receptor gamma (Homo sapiens) (P37231 whole entry, looked up): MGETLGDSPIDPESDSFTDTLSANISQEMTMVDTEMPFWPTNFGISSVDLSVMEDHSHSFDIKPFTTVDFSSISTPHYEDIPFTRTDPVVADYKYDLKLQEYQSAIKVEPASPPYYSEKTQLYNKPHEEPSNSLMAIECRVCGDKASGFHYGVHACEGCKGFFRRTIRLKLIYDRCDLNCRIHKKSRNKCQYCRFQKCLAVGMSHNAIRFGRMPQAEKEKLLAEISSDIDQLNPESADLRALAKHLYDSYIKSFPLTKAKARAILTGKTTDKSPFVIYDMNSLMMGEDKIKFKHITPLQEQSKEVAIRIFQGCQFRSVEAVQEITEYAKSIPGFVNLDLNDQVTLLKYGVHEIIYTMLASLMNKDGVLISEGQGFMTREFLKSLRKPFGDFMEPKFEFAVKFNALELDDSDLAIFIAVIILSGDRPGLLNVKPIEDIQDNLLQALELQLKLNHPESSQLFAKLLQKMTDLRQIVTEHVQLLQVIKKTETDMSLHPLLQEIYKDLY
Chain of Aryl hydrocarbon receptor (Homo sapiens) (P35869 whole entry, looked up): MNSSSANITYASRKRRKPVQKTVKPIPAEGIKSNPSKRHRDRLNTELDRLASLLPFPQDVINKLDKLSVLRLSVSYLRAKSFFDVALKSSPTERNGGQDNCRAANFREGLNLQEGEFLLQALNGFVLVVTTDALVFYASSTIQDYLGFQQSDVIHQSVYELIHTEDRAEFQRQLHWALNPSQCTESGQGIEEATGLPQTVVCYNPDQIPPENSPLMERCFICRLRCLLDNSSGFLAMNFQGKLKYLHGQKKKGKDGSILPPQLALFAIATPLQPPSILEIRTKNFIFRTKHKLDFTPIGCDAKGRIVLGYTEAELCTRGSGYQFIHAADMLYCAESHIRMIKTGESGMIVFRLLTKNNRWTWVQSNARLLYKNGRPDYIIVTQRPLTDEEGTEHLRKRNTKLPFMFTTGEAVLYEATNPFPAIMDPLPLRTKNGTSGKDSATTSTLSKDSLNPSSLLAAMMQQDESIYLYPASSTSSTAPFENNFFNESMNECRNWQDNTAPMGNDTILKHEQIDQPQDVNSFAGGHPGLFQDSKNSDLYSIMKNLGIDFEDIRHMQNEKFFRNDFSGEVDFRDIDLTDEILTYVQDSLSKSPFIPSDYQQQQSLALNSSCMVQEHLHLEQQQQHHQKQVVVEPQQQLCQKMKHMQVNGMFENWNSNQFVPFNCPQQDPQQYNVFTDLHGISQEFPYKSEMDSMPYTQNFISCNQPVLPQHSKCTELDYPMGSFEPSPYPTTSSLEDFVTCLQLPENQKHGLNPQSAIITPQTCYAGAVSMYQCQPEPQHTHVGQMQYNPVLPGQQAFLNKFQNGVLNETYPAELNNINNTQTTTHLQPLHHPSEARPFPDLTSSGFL
Chain of Estrogen receptor (Homo sapiens) (P03372 whole entry, looked up): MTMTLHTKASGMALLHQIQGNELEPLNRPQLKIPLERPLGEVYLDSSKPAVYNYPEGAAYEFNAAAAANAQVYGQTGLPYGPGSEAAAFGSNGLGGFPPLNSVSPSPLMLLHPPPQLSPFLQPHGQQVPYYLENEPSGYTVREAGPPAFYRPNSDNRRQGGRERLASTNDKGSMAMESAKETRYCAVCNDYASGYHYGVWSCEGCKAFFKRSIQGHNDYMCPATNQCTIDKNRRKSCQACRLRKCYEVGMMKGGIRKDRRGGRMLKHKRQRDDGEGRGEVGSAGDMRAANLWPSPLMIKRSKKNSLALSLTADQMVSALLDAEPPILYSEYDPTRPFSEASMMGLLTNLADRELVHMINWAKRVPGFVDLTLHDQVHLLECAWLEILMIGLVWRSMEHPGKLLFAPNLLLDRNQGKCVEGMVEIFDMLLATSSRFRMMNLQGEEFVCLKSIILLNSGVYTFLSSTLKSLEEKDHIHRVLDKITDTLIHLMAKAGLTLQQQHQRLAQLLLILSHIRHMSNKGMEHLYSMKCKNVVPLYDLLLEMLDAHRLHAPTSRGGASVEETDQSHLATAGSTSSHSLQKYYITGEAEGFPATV
Chain of Aromatase (Homo sapiens) (P11511 whole entry, looked up): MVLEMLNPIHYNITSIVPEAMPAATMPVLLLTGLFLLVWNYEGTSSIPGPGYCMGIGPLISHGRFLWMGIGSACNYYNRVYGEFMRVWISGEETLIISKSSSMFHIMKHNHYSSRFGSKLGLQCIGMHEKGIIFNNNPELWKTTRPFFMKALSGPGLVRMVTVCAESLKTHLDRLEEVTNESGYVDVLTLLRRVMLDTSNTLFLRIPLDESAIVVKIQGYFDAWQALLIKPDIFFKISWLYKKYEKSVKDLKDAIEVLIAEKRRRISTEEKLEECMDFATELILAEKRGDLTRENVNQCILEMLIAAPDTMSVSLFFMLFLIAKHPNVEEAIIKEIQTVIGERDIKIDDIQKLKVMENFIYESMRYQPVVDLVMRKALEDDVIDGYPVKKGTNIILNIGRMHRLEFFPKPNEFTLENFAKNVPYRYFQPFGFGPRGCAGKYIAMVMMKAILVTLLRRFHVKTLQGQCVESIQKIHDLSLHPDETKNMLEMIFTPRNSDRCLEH

On to `C=CC1=C(C(=O)O)N2C(=O)[C@@H](NC(=O)/C(=N\O)c3csc(N)n3)[C@H]2SC1` (stereo in doubt), for which the Potency result in assay [1], in [2], in assay [3], in [4], in [5] and in [6] was “inactive” throughout. Besides, the Potency result (in assay [7]; in assay [8]; in assay [9]; with Aromatase (Homo sapiens); in assay [10]; in [11]) was “inactive” in each case. Besides, the Potency result in [12] and in assay [13] was “inactive” in each case.
For `O=P(O)(O)CP(=O)(O)O`, the Potency result in assay [1], in [2], in assay [3], in assay [4], in assay [5] and in [6] was “inactive” each time. For the same compound, the Potency entry (in assay [7]; in assay [8]; in [9]; in the assay with Aromatase (Homo sapiens); in [10]; in assay [12]) was “inactive” throughout. Moreover, the Potency entry in [13] is “inactive”.
Take `CC[C@H]1OC(=O)[C@H](C)C(=O)[C@H](C)[C@@H](O[C@@H]2O[C@H](C)C[C@H](N(C)C)[C@H]2O)[C@](C)(OC)C[C@@H](C)C(=O)[C@H](C)[C@H]2N(CCCCn3cnc(-c4cccnc4)c3)C(=O)O[C@]12C`: the Potency entry in [1], in assay [2], in assay [3], in [4], in [5] and in assay [6] was “inactive” throughout. Besides, the Potency result (in [7]; in [8]; in assay [9]; with Aromatase (Homo sapiens); in assay [11]; in assay [13]) was “inactive” in each case. In addition, the Potency entry was “inactive and 15 µM (active)” in assay [10]; “inactive and 21.1 µM (active)” in assay [12].
For `C=CC(N)CCC(=O)O` (stereo not drawn), the Potency result in assay [1], in assay [2], in assay [3], in assay [4], in assay [5] and in [6] was “inactive” in each case. Besides, the Potency result (in assay [7]; in assay [8]; in assay [9]; with Aromatase (Homo sapiens); in assay [10]; in assay [11]) was “inactive” each time. In addition, the Potency result in [12] and in [13] was “inactive” each time.
For `OCl`, the Potency entry in [1], in [2], in assay [3], in assay [4], in assay [5] and in [6] was “inactive” each time. Also, the Potency result (in assay [7]; in assay [8]; in assay [9]; with Aromatase (Homo sapiens); in assay [10]; in assay [11]) was “inactive” each time. Further, the Potency entry in [12] and in [13] was “inactive” each time.
For the compound `O=C(Cn1cnnn1)N[C@@H]1C(=O)N2C(C(=O)O)=C(CSc3nncs3)CS[C@H]12`, the Potency entry in assay [1], in assay [2], in assay [3], in assay [4], in assay [5] and in [6] was “inactive” each time. The Potency result (in assay [7]; in assay [8]; in [9]; with Aromatase (Homo sapiens); in assay [10]; in assay [11]) was “inactive” in each case. Also, the Potency entry in assay [13] is “inactive”.
`NC(=O)[C@@H]1C[C@]2(NC(=O)NC2=O)c2cc(F)ccc2O1`: the Potency entry in assay [1], in assay [2], in assay [3], in [4], in [5] and in assay [6] was “inactive” in each case. In addition, the Potency entry (in assay [7]; in assay [8]; in assay [9]; with Aromatase (Homo sapiens); in assay [10]; in assay [12]) was “inactive” throughout.
As for `N=C(N)n1cccn1`, the Potency entry in assay [1], in [2], in assay [3], in assay [4], in assay [5] and in [6] was “inactive” in each case. Further, the Potency result (in assay [7]; in [8]; in assay [9]; in the assay with Aromatase (Homo sapiens); in [10]; in assay [11]) was “inactive” each time. For the same compound, the Potency entry in [12] and in assay [13] was “inactive” each time.
For the compound `C=CC[N+]1([C@H]2C[C@H]3[C@@H]4CC[C@H]5C[C@H](O)[C@@H](N6CCOCC6)C[C@]5(C)[C@H]4CC[C@]3(C)[C@H]2OC(C)=O)CCCC1`, the Potency result in [1], in assay [2], in [3], in assay [4], in [5] and in [6] was “inactive” throughout. The Potency entry (in assay [8]; in assay [9]; with Aromatase (Homo sapiens); in assay [10]; in assay [11]; in [13]) was “inactive” throughout. Besides, the Potency in [7] was 26.6 µM (active).
For `CCOc1ccc(NC(=S)Nc2ccc(OCC)cc2)cc1`, the Potency entry in assay [1], in assay [2], in assay [3], in assay [4], in [5] and in assay [6] was “inactive” each time. The Potency result (in assay [7]; in [8]; in [9]; in the assay with Aromatase (Homo sapiens); in [10]; in assay [11]) was “inactive” throughout. In assay [13], the Potency entry was “inactive”.
In the case of `NCCCC[C@H](NC(=O)[C@@H]1CCCN1C(=O)[C@@H]1CSSC[C@H](N)C(=O)N[C@@H](Cc2ccc(O)cc2)C(=O)N[C@@H](Cc2ccccc2)C(=O)N[C@@H](CCC(N)=O)C(=O)N[C@@H](CC(N)=O)C(=O)N1)C(=O)NCC(N)=O`, the Potency result in assay [1], in assay [2], in assay [3], in assay [4], in assay [5] and in assay [6] was “inactive” each time. Further, the Potency result (in [7]; in assay [8]; in [9]; in the assay with Aromatase (Homo sapiens); in [10]; in [11]) was “inactive” throughout. The Potency entry in [12] and in [13] was “inactive” in each case.
Consider `CC(C)(C)C(=O)OCC(=O)[C@H]1CC[C@H]2[C@@H]3CCC4=CC(=O)CC[C@]4(C)[C@H]3CC[C@]12C`, for which the Potency entry in assay [1], in assay [2], in assay [3], in [4], in assay [5] and in [6] was “inactive” each time. Further, the Potency entry (in assay [8]; in assay [9]; in the assay with Aromatase (Homo sapiens); in [10]; in assay [12]; in assay [13]) was “inactive” throughout.
Turning to `c1ccc2c(c1)OCC(CN1CCCCC1)O2` (stereo not drawn), the Potency entry in assay [1], in [2], in assay [3], in assay [4], in assay [5] and in assay [6] was “inactive” throughout. For the same compound, the Potency result (in [7]; in [8]; in assay [9]; with Aromatase (Homo sapiens); in [10]; in assay [12]) was “inactive” in each case. Moreover, in assay [13], the Potency result is “inactive”.
